Holding throughout (assay): DAPPL (digital affinity profiling via proximity ligation, sequencing); 10 mM Tris-HCl pH 7.5, 50 mM NaCl, 1 mM DTT, 4% glycerol, room temperature, 30 min; GST-TFs on glutathione beads, 16-mer random dsDNA library, 0.1% formaldehyde crosslink after washing; high values mean tight binding
Holding throughout (conditions): protein: recombinant; tags: N-terminal GST; dsDNA, one strand shown

For one test, the target named is T1, FLI1 (Homo sapiens, UniProt Q01543 1-452).
T1 sequence: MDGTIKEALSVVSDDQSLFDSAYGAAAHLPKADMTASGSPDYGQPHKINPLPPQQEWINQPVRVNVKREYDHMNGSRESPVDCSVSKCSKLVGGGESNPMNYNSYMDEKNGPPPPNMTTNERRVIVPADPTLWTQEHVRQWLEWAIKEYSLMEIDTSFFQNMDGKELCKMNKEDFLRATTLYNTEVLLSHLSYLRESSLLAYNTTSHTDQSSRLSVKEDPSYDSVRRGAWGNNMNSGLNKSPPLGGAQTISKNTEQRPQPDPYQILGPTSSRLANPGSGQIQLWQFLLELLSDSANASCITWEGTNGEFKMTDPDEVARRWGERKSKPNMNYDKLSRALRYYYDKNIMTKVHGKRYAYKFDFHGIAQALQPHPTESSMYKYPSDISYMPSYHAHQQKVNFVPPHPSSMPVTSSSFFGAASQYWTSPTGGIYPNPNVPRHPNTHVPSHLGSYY
Put shortly: (§1)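 Human transcription factors carrying a GST fusion were produced in yeast, bound to glutathione beads, tagged with DNA barcodes and pooled together with a tag-only sample. Each pool was held with 200 nmole of a random double-stranded 16-mer DNA library in Tris/NaCl/DTT/glycerol buffer for 30 min at room temperature, then washed, crosslinked in 0.1% formaldehyde, proximity-ligated with BsaI/T4 ligase (1 h, 37 °C), PCR-amplified and sequenced on an Illumina NextSeq500. Binding signal is the read frequency of each hexamer for a given factor divided by its frequency in the tag-only sample.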

The target in a further test is T2, ELK1 (Homo sapiens, UniProt P19419 1-428).
T2 sequence: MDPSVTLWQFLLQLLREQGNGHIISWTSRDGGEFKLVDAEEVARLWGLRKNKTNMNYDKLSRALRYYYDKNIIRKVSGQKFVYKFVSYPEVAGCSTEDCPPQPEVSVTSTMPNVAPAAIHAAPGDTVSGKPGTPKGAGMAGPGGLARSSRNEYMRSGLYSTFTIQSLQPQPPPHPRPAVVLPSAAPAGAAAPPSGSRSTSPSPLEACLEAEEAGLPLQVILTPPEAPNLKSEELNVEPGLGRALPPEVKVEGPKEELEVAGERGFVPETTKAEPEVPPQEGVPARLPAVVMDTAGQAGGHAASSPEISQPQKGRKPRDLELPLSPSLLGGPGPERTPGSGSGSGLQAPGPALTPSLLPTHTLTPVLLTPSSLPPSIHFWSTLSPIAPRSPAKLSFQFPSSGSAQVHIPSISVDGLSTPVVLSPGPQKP
In a few lines: as §1

For the next test, the target named is T3, GABPA (Homo sapiens, UniProt Q06546 1-454).
T3 sequence: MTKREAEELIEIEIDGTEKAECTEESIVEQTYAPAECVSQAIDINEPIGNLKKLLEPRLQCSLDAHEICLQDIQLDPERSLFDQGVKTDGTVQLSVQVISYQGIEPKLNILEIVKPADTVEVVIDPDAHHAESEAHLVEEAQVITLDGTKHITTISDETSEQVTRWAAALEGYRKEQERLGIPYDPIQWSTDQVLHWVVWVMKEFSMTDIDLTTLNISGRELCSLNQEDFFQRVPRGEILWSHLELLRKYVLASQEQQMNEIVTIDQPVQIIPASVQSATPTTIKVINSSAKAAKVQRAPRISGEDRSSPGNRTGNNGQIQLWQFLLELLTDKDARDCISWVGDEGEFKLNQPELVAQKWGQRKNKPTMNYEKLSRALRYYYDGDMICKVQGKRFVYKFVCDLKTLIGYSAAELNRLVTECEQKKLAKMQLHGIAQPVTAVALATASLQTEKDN
Put shortly:
as §1

For a further test, the target named is ELF1 (Homo sapiens, UniProt P32519 1-619). In a few lines: as §1
Sequence of ELF1 (P32519 whole entry): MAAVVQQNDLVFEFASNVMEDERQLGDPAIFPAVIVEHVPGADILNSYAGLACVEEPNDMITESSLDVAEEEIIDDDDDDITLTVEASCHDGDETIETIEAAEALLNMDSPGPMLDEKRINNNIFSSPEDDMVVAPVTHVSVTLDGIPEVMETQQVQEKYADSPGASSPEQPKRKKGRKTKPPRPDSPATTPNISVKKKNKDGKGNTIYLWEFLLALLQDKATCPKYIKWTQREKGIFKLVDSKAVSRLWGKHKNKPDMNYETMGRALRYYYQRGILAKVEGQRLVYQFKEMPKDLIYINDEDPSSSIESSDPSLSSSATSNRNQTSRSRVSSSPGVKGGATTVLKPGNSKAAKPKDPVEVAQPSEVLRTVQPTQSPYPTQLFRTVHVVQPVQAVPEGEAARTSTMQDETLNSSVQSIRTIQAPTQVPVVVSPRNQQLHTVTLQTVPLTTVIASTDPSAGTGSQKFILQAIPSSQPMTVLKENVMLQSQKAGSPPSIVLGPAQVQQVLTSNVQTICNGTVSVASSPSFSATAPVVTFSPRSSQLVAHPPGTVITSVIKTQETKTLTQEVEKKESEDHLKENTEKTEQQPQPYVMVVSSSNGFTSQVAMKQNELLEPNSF
Another test deals with T4, EHF (Homo sapiens, UniProt Q9NZC4 1-300).
T4 sequence: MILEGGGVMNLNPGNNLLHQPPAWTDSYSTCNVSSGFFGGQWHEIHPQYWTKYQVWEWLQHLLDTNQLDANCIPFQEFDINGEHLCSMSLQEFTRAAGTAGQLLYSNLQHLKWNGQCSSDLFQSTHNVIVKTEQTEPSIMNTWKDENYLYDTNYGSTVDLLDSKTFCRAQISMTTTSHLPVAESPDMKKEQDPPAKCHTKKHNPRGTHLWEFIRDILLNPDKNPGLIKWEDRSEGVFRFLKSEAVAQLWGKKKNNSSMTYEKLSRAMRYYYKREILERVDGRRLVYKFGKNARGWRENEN
Put shortly: as §1

In a further test the target is SPI1 (Homo sapiens, UniProt P17947 1-270). In a few lines: as §1
The next test concerns the target SPIB (Homo sapiens, UniProt Q01892 1-262). In a few lines:
as §1

A further test has as its target T5, ELK3 (Homo sapiens, UniProt P41970 1-407).
T5 sequence: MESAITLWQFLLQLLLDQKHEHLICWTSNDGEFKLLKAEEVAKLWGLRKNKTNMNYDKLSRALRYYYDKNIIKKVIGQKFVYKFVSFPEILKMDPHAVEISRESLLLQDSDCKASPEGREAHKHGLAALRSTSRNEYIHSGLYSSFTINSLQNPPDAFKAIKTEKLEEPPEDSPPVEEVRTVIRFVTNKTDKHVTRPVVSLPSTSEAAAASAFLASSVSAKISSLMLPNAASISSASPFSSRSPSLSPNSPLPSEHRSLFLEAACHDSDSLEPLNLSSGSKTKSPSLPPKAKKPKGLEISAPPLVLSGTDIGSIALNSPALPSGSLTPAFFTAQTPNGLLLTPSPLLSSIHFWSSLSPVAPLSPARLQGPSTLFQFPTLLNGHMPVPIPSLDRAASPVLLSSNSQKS
Put shortly: as §1

Another test deals with T6, ERG (Homo sapiens, UniProt P11308 1-479).
T6 sequence: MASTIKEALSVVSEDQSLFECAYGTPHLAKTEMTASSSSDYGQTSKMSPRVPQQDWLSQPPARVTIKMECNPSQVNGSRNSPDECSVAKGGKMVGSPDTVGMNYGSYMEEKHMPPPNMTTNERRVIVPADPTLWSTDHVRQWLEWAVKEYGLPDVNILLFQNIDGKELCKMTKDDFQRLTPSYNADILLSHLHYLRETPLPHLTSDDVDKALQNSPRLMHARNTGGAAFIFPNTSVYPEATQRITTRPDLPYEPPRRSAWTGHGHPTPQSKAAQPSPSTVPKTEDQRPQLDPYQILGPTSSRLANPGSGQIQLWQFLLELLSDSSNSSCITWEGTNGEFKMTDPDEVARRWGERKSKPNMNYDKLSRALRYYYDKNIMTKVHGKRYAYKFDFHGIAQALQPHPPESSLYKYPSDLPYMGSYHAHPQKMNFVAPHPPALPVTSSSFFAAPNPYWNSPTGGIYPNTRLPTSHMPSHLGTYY
Put shortly:
as §1

Sequence of SPIB (Q01892 whole entry): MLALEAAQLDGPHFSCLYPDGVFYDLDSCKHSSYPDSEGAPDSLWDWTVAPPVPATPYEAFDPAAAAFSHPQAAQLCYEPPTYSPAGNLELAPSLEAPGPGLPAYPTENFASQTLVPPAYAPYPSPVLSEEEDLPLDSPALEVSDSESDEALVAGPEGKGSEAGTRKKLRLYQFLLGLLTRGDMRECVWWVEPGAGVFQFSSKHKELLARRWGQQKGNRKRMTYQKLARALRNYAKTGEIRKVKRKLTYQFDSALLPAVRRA

For GTAGCA, the binding signal was 1.03 fold enrichment (6-mer frequency, TF over GST control) with FLI1; 1.1 fold enrichment (6-mer frequency, TF over GST control) with ELK1; 1.15 fold enrichment (6-mer frequency, TF over GST control) with GABPA; 1.16 fold enrichment (6-mer frequency, TF over GST control) with ELF1; 1.1 fold enrichment (6-mer frequency, TF over GST control) with EHF; 1.08 fold enrichment (6-mer frequency, TF over GST control) with SPI1. Moreover, the binding signal in the test with SPIB is 1.03 fold enrichment (6-mer frequency, TF over GST control); with ELK3, 1.11 fold enrichment (6-mer frequency, TF over GST control).
For the sequence TAACAG, the binding signal with FLI1 is 1.06 fold enrichment (6-mer frequency, TF over GST control); with ELK1, 1.05 fold enrichment (6-mer frequency, TF over GST control); with ERG, 1.01 fold enrichment (6-mer frequency, TF over GST control); with ELF1, 1.09 fold enrichment (6-mer frequency, TF over GST control); with EHF it was 1.07 fold enrichment (6-mer frequency, TF over GST control); with SPI1, 1.11 fold enrichment (6-mer frequency, TF over GST control). In addition, the binding signal with SPIB was 1.09 fold enrichment (6-mer frequency, TF over GST control); in the test with ELK3, 1.07 fold enrichment (6-mer frequency, TF over GST control).
Consider CTCGTG, for which the binding signal with FLI1 was 1.19 fold enrichment (6-mer frequency, TF over GST control); with ELK1, 1.09 fold enrichment (6-mer frequency, TF over GST control); with GABPA it was 1.28 fold enrichment (6-mer frequency, TF over GST control); with ELF1, 1.16 fold enrichment (6-mer frequency, TF over GST control); with EHF, 1.07 fold enrichment (6-mer frequency, TF over GST control); with SPIB it was 1.05 fold enrichment (6-mer frequency, TF over GST control). In the test with ELK3, the binding signal was 1.11 fold enrichment (6-mer frequency, TF over GST control).
TAGATC: the binding signal is 1.05 fold enrichment (6-mer frequency, TF over GST control) with FLI1; 1.14 fold enrichment (6-mer frequency, TF over GST control) with ELK1; 1 fold enrichment (6-mer frequency, TF over GST control) in the test with ERG; 1.06 fold enrichment (6-mer frequency, TF over GST control) with ELF1; 1.04 fold enrichment (6-mer frequency, TF over GST control) with EHF; 1.21 fold enrichment (6-mer frequency, TF over GST control) with ELK3.
Take CCGCGC: the binding signal is 1.12 fold enrichment (6-mer frequency, TF over GST control) with FLI1; 1.16 fold enrichment (6-mer frequency, TF over GST control) in the test with ELK1; 1.2 fold enrichment (6-mer frequency, TF over GST control) with ERG; 1.18 fold enrichment (6-mer frequency, TF over GST control) in the test with ELF1; 1.05 fold enrichment (6-mer frequency, TF over GST control) with EHF; 1.14 fold enrichment (6-mer frequency, TF over GST control) in the test with SPI1. Moreover, the binding signal is 1.24 fold enrichment (6-mer frequency, TF over GST control) with SPIB and 1.24 fold enrichment (6-mer frequency, TF over GST control) with ELK3.
With AAAGGT, the binding signal was 1.1 fold enrichment (6-mer frequency, TF over GST control) with FLI1; 1.06 fold enrichment (6-mer frequency, TF over GST control) in the test with ELK1; 1.1 fold enrichment (6-mer frequency, TF over GST control) in the test with GABPA; 1.07 fold enrichment (6-mer frequency, TF over GST control) with ELF1; 1.06 fold enrichment (6-mer frequency, TF over GST control) in the test with EHF; 1.01 fold enrichment (6-mer frequency, TF over GST control) with SPI1. Also, the binding signal was 1.02 fold enrichment (6-mer frequency, TF over GST control) in the test with SPIB and 1.05 fold enrichment (6-mer frequency, TF over GST control) with ELK3.
For the sequence ACAGAT, the binding signal with FLI1 is 1.02 fold enrichment (6-mer frequency, TF over GST control); with ELK1, 1.1 fold enrichment (6-mer frequency, TF over GST control); in the test with ERG it was 1.07 fold enrichment (6-mer frequency, TF over GST control); with ELF1, 1.02 fold enrichment (6-mer frequency, TF over GST control); in the test with EHF, 1.03 fold enrichment (6-mer frequency, TF over GST control).
Turning to TCATGA, the binding signal with FLI1 was 1.12 fold enrichment (6-mer frequency, TF over GST control); in the test with ELK1, 1 fold enrichment (6-mer frequency, TF over GST control); with GABPA it was 1.18 fold enrichment (6-mer frequency, TF over GST control); in the test with ELF1, 1.03 fold enrichment (6-mer frequency, TF over GST control); with EHF, 1.07 fold enrichment (6-mer frequency, TF over GST control); in the test with ELK3, 1.05 fold enrichment (6-mer frequency, TF over GST control).

The record behind these values is PMC7862700, “An all-to-all approach to the identification of sequence-specific readers for epigenetic DNA modifications on cytosine”.
